# JMJD2A Tudor inh – blocks the human JMJD2A Tudor domain | O75164 | AlphaScreen JMJD2A-Tudor / H3K4me3 peptide binding | Potency, µM (doses to about 114 µM), without a hit: at the top dose activity change, negative = inhibition, usual class: inhibitors | 390,000 tested, 4.4% active; also: % is scaled to controls: 0 for no effect and ±100 for the full control effect; nearly all actives have a fitted effect of over 50% in size
# L3MBTL1 block – L3MBTL1 (human) inhibition. Q9Y468. AlphaScreen L3MBTL1–H3K9me1 peptide binding. Potency, µM (highest dose often 57.1 µM), for inactives: top-dose activity, negative = inhibition, most hits filed as inhibitors. 230,000 tested, 0.66% active. AID 485360; also: % is scaled to controls: 0 for no effect and ±100 for the full control effect; nearly all actives have a fitted effect of over 60% in size
#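 Read-out is AlphaScreen signal from streptavidin donor and nickel chelate acceptor beads (10 ug/mL final each) bridging L3MBTL1 (50 nM) and biotinylated K9-monomethylated H3(1-15) peptide (75 nM), after 30 min compound exposure at room temperature.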
# Sfp inh – inhibitors of Bacillus subtilis Sfp phosphopantetheinyl transferase | Biochemical Sfp PPTase activity, qHTS | Potency, µM, for the others: largest response in the series, negative = inhibition, actives largely listed as inhibitors | 310,000 tested, 3.5% active;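 also: the enzyme is Sfp with the accession as filed and its product quenches rhodamine fluorescence; 0% = enzyme reaction without inhibitor and -100% = no enzyme wells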
#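 Compounds were incubated with enzyme (final 15 nM) for 15 min at room temperature before substrate addition started the reaction. Fluorescence at 525 nm excitation, 598 nm emission was recorded immediately and after 30 minutes.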
# BAZ2B block – blocks human BAZ2B; AlphaScreen BAZ2B-H3K14Ac peptide displacement; AID 504333; Potency, µM (doses to about 114 µM), inactives show top-dose activity change, negative = inhibition, most hits filed as inhibitors; Q9UIF8; 360,000 tested, 4.4% active; also: % is scaled to controls: 0 for no effect and ±100 for the full control effect; nearly all actives have a fitted effect of over 60% in size
# Target sequence (Q9UIF8 whole entry, looked up): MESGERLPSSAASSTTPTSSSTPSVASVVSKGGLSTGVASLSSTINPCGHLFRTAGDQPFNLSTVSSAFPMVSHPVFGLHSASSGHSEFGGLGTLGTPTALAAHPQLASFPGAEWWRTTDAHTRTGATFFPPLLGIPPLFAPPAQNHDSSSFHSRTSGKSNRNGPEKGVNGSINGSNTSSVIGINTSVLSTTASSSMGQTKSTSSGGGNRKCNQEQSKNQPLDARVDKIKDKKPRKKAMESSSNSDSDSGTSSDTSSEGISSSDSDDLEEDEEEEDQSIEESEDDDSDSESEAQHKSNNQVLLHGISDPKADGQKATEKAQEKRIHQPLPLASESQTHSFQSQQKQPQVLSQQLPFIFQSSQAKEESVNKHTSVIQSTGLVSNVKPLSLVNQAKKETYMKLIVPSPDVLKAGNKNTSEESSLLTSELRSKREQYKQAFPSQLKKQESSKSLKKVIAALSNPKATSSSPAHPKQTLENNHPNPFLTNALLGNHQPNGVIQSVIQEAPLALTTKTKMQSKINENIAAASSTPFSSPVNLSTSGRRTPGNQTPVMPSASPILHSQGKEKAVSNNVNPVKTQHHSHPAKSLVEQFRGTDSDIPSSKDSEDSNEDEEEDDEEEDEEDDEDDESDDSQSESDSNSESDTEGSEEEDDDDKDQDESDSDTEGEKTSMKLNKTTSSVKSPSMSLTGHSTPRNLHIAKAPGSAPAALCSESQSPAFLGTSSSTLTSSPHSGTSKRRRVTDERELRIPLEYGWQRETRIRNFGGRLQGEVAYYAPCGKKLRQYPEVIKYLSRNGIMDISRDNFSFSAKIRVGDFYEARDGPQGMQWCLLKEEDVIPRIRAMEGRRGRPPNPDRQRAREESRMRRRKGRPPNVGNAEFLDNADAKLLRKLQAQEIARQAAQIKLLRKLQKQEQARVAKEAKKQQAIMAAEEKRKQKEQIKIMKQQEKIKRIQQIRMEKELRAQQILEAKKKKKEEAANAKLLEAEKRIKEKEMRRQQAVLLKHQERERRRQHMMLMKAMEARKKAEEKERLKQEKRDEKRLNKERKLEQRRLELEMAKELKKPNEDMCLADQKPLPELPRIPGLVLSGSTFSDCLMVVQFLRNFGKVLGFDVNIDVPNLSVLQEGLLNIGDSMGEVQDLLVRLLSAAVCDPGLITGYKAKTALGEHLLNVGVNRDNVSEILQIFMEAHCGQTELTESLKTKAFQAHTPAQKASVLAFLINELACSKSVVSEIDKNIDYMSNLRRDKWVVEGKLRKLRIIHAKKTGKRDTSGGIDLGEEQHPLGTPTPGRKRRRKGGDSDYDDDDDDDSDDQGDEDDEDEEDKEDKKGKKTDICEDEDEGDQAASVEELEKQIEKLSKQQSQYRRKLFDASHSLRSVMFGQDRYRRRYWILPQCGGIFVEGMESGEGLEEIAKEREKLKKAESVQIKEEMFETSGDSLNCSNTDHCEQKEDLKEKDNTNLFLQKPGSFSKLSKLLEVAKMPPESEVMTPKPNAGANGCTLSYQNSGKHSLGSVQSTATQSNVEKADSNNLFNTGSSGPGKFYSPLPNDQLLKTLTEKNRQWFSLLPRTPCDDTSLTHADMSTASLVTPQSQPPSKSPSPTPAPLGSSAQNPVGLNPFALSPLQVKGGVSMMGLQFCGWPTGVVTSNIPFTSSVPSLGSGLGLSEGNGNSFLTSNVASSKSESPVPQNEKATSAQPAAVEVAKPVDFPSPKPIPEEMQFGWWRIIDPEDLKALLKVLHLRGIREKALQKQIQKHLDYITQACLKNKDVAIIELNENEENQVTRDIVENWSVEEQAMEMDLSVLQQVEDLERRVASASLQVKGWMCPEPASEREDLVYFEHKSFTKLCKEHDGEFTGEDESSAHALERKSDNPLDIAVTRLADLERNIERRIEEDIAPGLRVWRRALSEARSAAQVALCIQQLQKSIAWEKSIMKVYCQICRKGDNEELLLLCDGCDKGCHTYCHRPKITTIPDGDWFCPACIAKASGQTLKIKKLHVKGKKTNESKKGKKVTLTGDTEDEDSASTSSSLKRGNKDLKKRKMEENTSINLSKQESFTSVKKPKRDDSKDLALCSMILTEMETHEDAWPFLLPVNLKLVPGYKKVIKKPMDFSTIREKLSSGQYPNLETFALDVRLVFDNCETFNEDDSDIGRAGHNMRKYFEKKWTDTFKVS
#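 AlphaScreen luminescence quantifies BAZ2B engagement of H3K14Ac peptide; the protein and biotinylated peptide are both at 50 nM final, buffer PBS pH 7.4 with 0.01% Tween-20, all steps at room temperature.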
# HP1b chromo inh – inhibitors of HP1-beta chromodomain binding to methylated histone tails. P83916. AlphaScreen HP1-beta / biotin-H3K9me3 peptide binding. Potency, µM (titrated, usually from 114 µM), for the others: top-dose activity change, negative = inhibition, hits mostly inhibitors. 390,000 tested, 0.56% active; also: nearly all actives have a fitted effect of over 70% in size
#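 AlphaScreen: HP1-beta (50 nM) preformed 30 min with biotin-H3(1-18)K9me3 peptide (50 nM) in PBS pH 7.4, 0.01% Tween-20. Compound added for 30 min at RT, then streptavidin donor/nickel chelate acceptor beads (10 ug/mL) for 30 min.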
# G9a inh – G9a (human) methyltransferase inhibition; G9a H3K9 monomethylation, AlphaScreen, 2 h; Potency, µM (series often up to 102 µM), for inactives: at the highest dose activity, negative = inhibition, usual class: inhibitors; Q96KQ7; 350,000 tested, 8.8% active; also: % is scaled to controls: 0 for no effect and ±100 for the full control effect; nearly all actives have a fitted effect of over 75% in size
#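 Using a bead-based AlphaScreen, monomethylated H3K9 product from 2 h room-temperature reactions (G9a 20 nM, peptide 500 nM, SAM 20 uM) was detected with 0.5 ug/mL rabbit anti-H3K9me1 antibody.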
# * = called active by the depositor; ? = inconclusive; . = not tested or not shown; [ ] = dose if it differs, or a comment. Most compounds without a hit are left out; they make up all but 12% or so of the library. Calls follow the shape of the dose curve; as a rule, active = well fitted curve in the direction sought with a large enough effect; inconclusive = small, poorly fitted or top-dose-only effect, or another doubt; inactive = no such curve, though single readings can be large; an effect the other way counts as inactive or inconclusive. Potency is read from the fitted curve at half-maximal effect.
SMILES,JMJD2A Tudor inh,L3MBTL1 block,Sfp inh,BAZ2B block,HP1b chromo inh,G9a inh
CC1CCN(c2ncnc3c2cnn3-c2ccc(F)cc2)CC1,63%,.,.,59%,88%,27%[59 µM]
O=C(NCCCn1ccnc1)Nc1ccc(Cl)c(Cl)c1,?,-4%,15%,40µM*,24%,-4%[59 µM]
O=c1oc2cc(O)ccc2cc1-c1nc2c(s1)CCc1ccccc1-2,52%,29%,56µM*,32%,77%,55%[59 µM]
Cc1cc2oc(=O)c3c(c2cc1OCc1nn[nH]n1)CCCC3,-14%,-6%,21%,?,24%,71µM*
COc1ccc(/C=N/n2c(C)nnc2C)c(OC)c1OC,-8%,39%,9%,12%,35%,22%[59 µM]
COc1ccc2c(c1)nc(SCC(C)O)n2C (stereo unspecified),-14%[57.1 µM],10%,3%,-7%,55%,-4%[59 µM]
Cc1ccccc1NC(=O)CSc1[nH]c(=O)cc(C)c1C#N,-16%,-11%,22µM*,5%,37%,14µM*
CC(=O)N1CCc2c(sc3c2c(=O)n(CCc2ccccc2)c(=O)n3Cc2cccc(C)c2)C1,-35%,.,.,-14%,0%,-34%[59 µM]
CCOc1cc(CNCc2ccccn2)cc(Cl)c1OC,45µM*,-14%,5%,56µM*,26%,?
Cc1ccc(CN2CCN(C3CCNCC3)C(=O)C2=O)cc1,-13%,.,.,1%,26%,-4%[59 µM]
CC(C)CC(=O)Nc1ccc(Cl)c(-c2nc3ccccc3[nH]2)c1,-18%,.,.,-5%,35%,-5%[59 µM]
CCCc1nnc(NC(=O)C2CC(=O)N(C3CCCC3)C2)s1 (stereo unspecified),-11%,.,-19%,1%,-9%,22µM*
NCCSC1CC(=O)N(Cc2ccc(F)cc2)C1=O (stereo unspecified),2%,8%,6%,-5%,36%,40µM*
Cc1ccc(CNC(=O)c2ccc(-n3cnc4cccnc43)cc2)cc1,-15%,.,.,1%,44%,11%[59 µM]
O=C(COC(=O)c1cccs1)Nc1nc(-c2ccccc2)cs1,-5%,2%,13%,0%,32%,40µM*
COc1ccccc1Nc1nc(-c2cccc([N+](=O)[O-])c2)nc2ccccc12,?,-7%,79µM*,?,8%,21%[0.501 µM]
COc1ccc(Cl)cc1NC(=O)Cn1c(=O)n2nc(-c3ccccc3)nc2c2ccccc21,-11%,.,.,-2%,42%,-29%[59 µM]
COc1cccc(CS(=O)(=O)c2nnnn2-c2ccccc2)c1,.,.,8%,.,.,.
CCS(=O)(=O)N1CCc2cc(C(=O)Nc3cc([N+](=O)[O-])ccc3C)ccc21,?,.,.,?,4%,?
CC(C)c1ccc(C2C(C#N)=C(N)N3C(=C2C#N)Sc2ccccc23)cc1 (stereo unspecified),.,2%,-18%,-10%[57.1 µM],.,35µM*
CCOc1ccc(NC(=S)N(CCCN2CCCC2)Cc2cccn2Cc2ccc(Cl)cc2)cc1,?,.,-14%,?,5%,40µM*
CC1CC(C)CN(CCOc2ccccc2-c2ccccc2)C1 (stereo unspecified),13µM*,-8%,-12%,-36%,-27%,?
O=C1c2cccc([N+](=O)[O-])c2C(=O)N1C1CCCCC1,-31%,3%,5%,-13%,4%,.
CCOC(=O)/C(=C\c1cccc(O)c1)c1nc2sc(C)c(C)c2c(=O)[nH]1,56µM*,-10%,7.1µM*,-28%,28µM*,3.2µM*
Oc1ccc2ccccc2c1N=Nc1ccccc1F,3.5µM*,8.9µM*,4%,2.8µM*,?,2.2µM*
SMILES,JMJD2A Tudor inh,L3MBTL1 block,Sfp inh,BAZ2B block,HP1b chromo inh,G9a inh
Cc1ccc(CCNC(=O)CCn2nc(-c3ccc(Cl)cc3)ccc2=O)cc1,-13%,.,.,-1%,28%,-4%[59 µM]
CC[n+]1c(/C=C/C=C2/N(C)c3ccccc3C2(C)C)sc2ccccc21,.,.,.,.,.,8.9µM*
COC(=O)CSc1nc(N2CCOCC2)c2c(c1C#N)CC(C)(C)OC2,3%,.,5%,?,35%,?
COc1ccc(-c2csc(NC(=O)Cc3ccccc3F)n2)cc1OC,?,.,-3%,40µM*,-7%,?
CCOC(=O)N1CCc2c(sc(NCc3sccc3C)c2C(=O)Nc2ccc(OC)cc2OC)C1,?,.,.,?,-2%,3.5µM*
O=C(NC(=S)Nc1cc([N+](=O)[O-])ccc1O)c1ccc2c(c1)OCO2,-34%,.,-30%,?,?,?
COc1ccc(CCNC(=O)c2nnn(CC(=O)Nc3ccc(C)cc3C)c2N)cc1OC,-29%,.,?,79µM*,40%,-10%[59 µM]
COc1ccc(-n2cc(C(=O)NCCc3ccc(C)cc3)c3ccccc3c2=O)cc1,?,.,.,?,12%,?
C=C(C)C(=O)Nc1cccc(C2=NOC3(C2)C[C@@H](C(N)=O)N(C(=O)c2cc([N+](=O)[O-])cc([N+](=O)[O-])c2)C3)c1 (stereo partly specified),28µM*,.,3%,28µM*,20µM*,?
CC1CCN(C(=O)COC(=O)c2cc3ccccc3cc2O)CC1,-16%[57.1 µM],0%,-9%,.,10%,8%[59 µM]
Cc1cccc(C)c1NC(=O)c1ccc(-c2ccc(Cl)cc2Cl)o1,-19%,.,-12%,-6%,41%,-29%
Cc1cc(C)c2c(c1)/C(=N/Nc1ccc(S(N)(=O)=O)cc1[N+](=O)[O-])CCC2,-15%,-10%,6%,-32%,14%[57 µM],40µM*
Cc1ccc2c(c1)-c1c(ssc1=S)C(C)(C)N2C(=O)CSC1=NCCS1,5µM*,?,-2%,8.9µM*,?,?
C#CCOc1ccc(/C=C2/C(=O)N(c3cccc(C(=O)O)c3)N=C2C)cc1OC,?,-13%,?,-37%,-11%,.
COc1ccc(OC)c(-c2cc(C3CCN(c4ncccc4[N+](=O)[O-])CC3)[nH]n2)c1,25µM*,?,0%,13µM*,?,35µM*
CC(=O)Nc1ccc(NC(=O)C2CC(=O)N(Cc3ccco3)C2)cc1 (stereo unspecified),-9%,5%,.,1%,44%,16µM*
Cc1ccccc1-c1cc(C(=O)Nc2sc(C)c(C)c2C(N)=O)c2ccccc2n1,?,.,50µM*,?,?,?
CCc1ccc(NC(=O)CCc2nc3sc4c(c3c(=O)[nH]2)CCCC4)cc1,-30%,?,.,-37%,30%,-34%
COC(=O)c1cc(Cl)ccc1NC(=O)CSc1ncc(S(=O)(=O)c2ccc(Br)cc2)c(=O)[nH]1,-25%,.,.,79µM*,6%,-16%[59 µM]
COc1ncc2nc(-c3cccs3)c(=O)n(Cc3cccs3)c2n1,.,.,11%,.,.,3%[0.501 µM]
COc1ccc(C)cc1NC(=O)C(NS(=O)(=O)c1cccs1)c1ccccc1 (stereo unspecified),-3%,.,.,-2%,26%,3%[59 µM]
Cc1ccc2[nH]c3c(NCc4ccco4)ncnc3c2c1,-33%,-4%,-10%,?,-13%,50µM*
c1ccc(C2NCCn3cccc32)cc1 (stereo unspecified),?,-6%,-14%,?,26%,50µM*
Cc1nc2c(c(C)nn2C(C)(C)C)c(C)c1CCC(=O)Nc1ccc(F)cc1,2%,.,.,0%,26%,-2%[59 µM]
CCC(=O)N(Cc1ccc(S(N)(=O)=O)cc1)C1CC(=O)N(c2ccc(OC)cc2)C1=O (stereo unspecified),-11%,-1%,-9%,-3%,59%,8.9µM*
